Test systems include T-47D breast; BT-549 breast; MDA-MB-435 melanoma; SW-620 colon; MCF7 breast; HCT-116 colon; HCC-2998 colon; KM12 colon.
What all share (experiment): NCI-60 one-dose screen, 48 h (100 = growth as untreated, 0 = no growth, -100 = all killed)
What all share (conditions): 10 µM unless noted

Structures are written as SMILES. About 83,000 compounds went through this panel and 20% of them were active in at least one assay; those are over-represented in the sample as a whole.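 Each cell line was grown in a 96-well plate and treated with one concentration of compound for 48 hours. Values below 10 were considered active.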 Unmarked numbers belong to inactive results. Activity calls are given as the source filed them.

With `COc1ccc(NC(=O)/C=C/c2ccc(NC(=O)N3CCCC3)cc2)cn1`, the growth was 99.9% in the experiment with T-47D breast; 97.4% in the experiment on BT-549 breast; 103% in the experiment with MDA-MB-435 melanoma; 106% in the experiment on SW-620 colon; 91.7% with MCF7 breast; 103% in the experiment on HCT-116 colon. In addition, the growth is 111% with HCC-2998 colon and 103% in the experiment with KM12 colon.
Take `COc1ccc2[nH]cc(C(c3ccc(Cl)cc3)N3CCCC3)c2c1` (stereo not drawn): the growth with T-47D breast was 74%; with BT-549 breast it was 65.9%; in the experiment with MDA-MB-435 melanoma it was 105%; in the experiment with SW-620 colon, 112%; in the experiment with MCF7 breast, 89.3%; in the experiment with HCT-116 colon it was 96.5%. Further, the growth in the experiment on HCC-2998 colon was 97%; with KM12 colon it was 101%.
With `CC(=O)c1c(C)nc(-c2cc(C)cc(Cl)c2)nc1-c1cccc(Oc2ccccc2)c1`, the growth in the experiment on T-47D breast was 72.3%; in the experiment on BT-549 breast, 64.3%; with MDA-MB-435 melanoma, -4.76% (active); in the experiment with SW-620 colon, 25.7%; in the experiment with MCF7 breast, 43.5%; in the experiment with HCT-116 colon, 30.5%. In addition, the growth with HCC-2998 colon is 77.6%; in the experiment with KM12 colon, 30.7%.
With `FC(F)(F)C1=NNC(c2ccc3ccccc3c2)=NN1`, the growth with T-47D breast was 96.7%; in the experiment on BT-549 breast, 107%; in the experiment with MDA-MB-435 melanoma, 102%; in the experiment with SW-620 colon, 97.9%; with MCF7 breast, 88.7%; in the experiment on HCT-116 colon, 100%. Moreover, the growth in the experiment on HCC-2998 colon was 118%; in the experiment with KM12 colon, 93.7%.
`O=C(CN1CCN(c2ccccc2)CC1)N1CCN(c2nnc(-c3ccc(Cl)cc3)c(-c3ccc(Cl)cc3)n2)CC1`: the growth is 36.1% in the experiment on T-47D breast; 46.2% in the experiment on BT-549 breast; 48.2% in the experiment on MDA-MB-435 melanoma; 68.8% in the experiment on SW-620 colon; 33% with MCF7 breast; 25% with HCT-116 colon. In addition, the growth in the experiment on HCC-2998 colon is 62.4%; in the experiment on KM12 colon, 46.1%.
Take `O=C(/C=C/c1cn(-c2ccccc2)nc1-c1cccc(Nc2ccnc3cc(Cl)ccc23)c1)c1ccc2c(c1)OCO2`: the growth in the experiment on T-47D breast is 93.3%; in the experiment with BT-549 breast it was 100%; with MDA-MB-435 melanoma it was 69.6%; in the experiment with SW-620 colon, 95.9%; in the experiment with MCF7 breast, 81.1%; with HCT-116 colon, 83.8%. Besides, the growth with HCC-2998 colon was 102%; in the experiment with KM12 colon, 94.1%.
`O=c1[nH]c2ccccc2n2cc3cccnc3c12`: the growth in the experiment on T-47D breast is 81%; with BT-549 breast it was 111%; in the experiment with MDA-MB-435 melanoma, 12.5%; with SW-620 colon, 31.5%; in the experiment on MCF7 breast, 32.2%; in the experiment on HCT-116 colon, 33%. The growth with HCC-2998 colon is 82.1%; in the experiment with KM12 colon, 52.6%.
`COC(=O)C(C)NC1=C(Cl)C(=O)C(NC(C)C(=O)OC)=C(Cl)C1=O` (stereo not drawn): the growth was 96.6% with T-47D breast; 99.4% with BT-549 breast; 75.7% in the experiment with MDA-MB-435 melanoma; 104% with SW-620 colon; 82.2% with MCF7 breast; 97.9% in the experiment with HCT-116 colon. Further, the growth was 106% with HCC-2998 colon and 96.8% with KM12 colon.
As for `CC(=O)c1c(O)c(C)c(O)c2c1OC1=CC(=O)/C(=C(/C)N)C(=O)C12C` (stereo not drawn), the growth in the experiment with T-47D breast was 74.9%; in the experiment with BT-549 breast, 89.3%; in the experiment with MDA-MB-435 melanoma, 103%; in the experiment on SW-620 colon, 99.4%; in the experiment on MCF7 breast it was 85.4%; with HCT-116 colon it was 63.4%. For the same molecule, the growth was 103% with HCC-2998 colon and 88% in the experiment on KM12 colon.
For `CN(CCO)c1ccc(N2Cc3ccccc3OC3=C2C(=O)c2c(O)ccc(O)c2C3=O)cn1`, the growth with T-47D breast is -42.7% (active); in the experiment with BT-549 breast, -73.2% (active); in the experiment on MDA-MB-435 melanoma, -84% (active); in the experiment on SW-620 colon it was -51.7% (active); in the experiment with MCF7 breast, -34.9% (active); in the experiment with HCT-116 colon it was -85.6% (active). Further, the values for the growth in the experiment on HCC-2998 colon and with KM12 colon were -84.2% (active) and -78% (active), respectively.
On to `Cc1ccccc1N1C(c2ccccc2)=NNC12C=CC(=O)c1c(O)cccc12` (stereo not drawn), for which the growth in the experiment on T-47D breast was 87.7%; with BT-549 breast, 77%; with MDA-MB-435 melanoma, -89.5% (active); with SW-620 colon, 98.6%; in the experiment on MCF7 breast, 73.5%; in the experiment with HCT-116 colon it was 66.5%. Also, the growth was 90.3% in the experiment with HCC-2998 colon and 77.6% in the experiment with KM12 colon.
Take `CCN(CC)CCCC(C)Nc1cnc(C(=O)Nc2ccc(Cl)c3cccnc23)cn1` (stereo not drawn): the growth is -49.3% (active) in the experiment on T-47D breast; 80.1% in the experiment on BT-549 breast; -57.8% (active) with MDA-MB-435 melanoma; 0.619% (active) in the experiment on SW-620 colon; -2.14% (active) with MCF7 breast; -52.4% (active) in the experiment with HCT-116 colon. Moreover, the growth was 32.6% in the experiment on HCC-2998 colon and 30.3% in the experiment on KM12 colon.
Regarding `COc1ccc(-c2oc(=O)ccc2-c2cc(OC)c(OC)c(OC)c2)cc1F`, the growth with T-47D breast was 104%; with BT-549 breast it was 98.5%; in the experiment with MDA-MB-435 melanoma, -2.61% (active); with SW-620 colon, 46.4%; in the experiment with MCF7 breast, 44%; in the experiment with HCT-116 colon it was 60.2%. The growth is 65% with HCC-2998 colon and 41.6% in the experiment with KM12 colon.
As to `CN(C)c1ccc(N2Cc3ccccc3OC3=C2C(=O)c2c(O)ccc(O)c2C3=O)cn1`, the growth in the experiment with T-47D breast was -47.9% (active); in the experiment with BT-549 breast it was -71.2% (active); in the experiment on MDA-MB-435 melanoma, -21.3% (active); in the experiment on SW-620 colon it was -58.3% (active); in the experiment on MCF7 breast it was -55% (active); with HCT-116 colon, -86.8% (active). Moreover, the figures for the growth in the experiment with HCC-2998 colon and in the experiment on KM12 colon were -75.2% (active) and -41.9% (active), respectively.
As for `Nc1c(C(=O)c2ccc(Br)cc2)sc2nc3c(cc12)CCCC3`, the growth is 101% with T-47D breast; 89.4% in the experiment on BT-549 breast; 49.9% in the experiment on MDA-MB-435 melanoma; 105% in the experiment with SW-620 colon; 88.4% with MCF7 breast; 98.5% in the experiment with HCT-116 colon. Further, the results for the growth in the experiment with HCC-2998 colon and in the experiment on KM12 colon were 99.6% and 75.4%, respectively.
Consider `Oc1ccc(Cl)cc1-c1cc(-c2ccccc2Cl)[nH]n1`, for which the growth in the experiment with T-47D breast was 11.1%; in the experiment on BT-549 breast, 76.2%; in the experiment with MDA-MB-435 melanoma, 48.1%; in the experiment with SW-620 colon, 74.7%; with MCF7 breast, 9.57% (active); with HCT-116 colon, 55.8%. Also, the growth with HCC-2998 colon is 31.1%; in the experiment on KM12 colon, 19.7%.
